Experimental data as given in the supplement of paper PMC10849652.
About 8,800 targets were measured; listed, in parts, are those with a hit and a random draw of the rest. About 0.5% of all pairs of compound and target were hits. A number with no mark means an inactive call.

Columns and labels:
Experiment in all cases: log2 fold change, soluble protein after heating vs DMSO (PISA); higher = thermal stabilisation; K562 lysate, 10 uM; active = over 0.2 and 3.5 SD of the protein, either way, in both replicates (recomputed)
erlotinib = compound: C#Cc1cccc(Nc2ncnc3cc(OCCOC)c(OCCOC)cc23)c1 [erlotinib]
Outline: (§1)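 To prepare the extract, K562 pellets were dounce-homogenised in PBS pH 7.4 with 1 mM MgCl2, giving crude material at 1 mg/mL protein. This was treated with 10 μM compound for 30 min, then heated in aliquots for 3 min over 48°C-58°C before pooling and addition of NP-40 to 0.5% at 4°C. Centrifugation at 21,000xg for 90 min left soluble protein in the supernatant, which TMTpro 16plex LC-MS/MS quantified with equalised channel sums. Results are log-two fold changes in thermal stability compared with solvent controls, from duplicates.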

[1] = compound: C/C(=N\NC(=O)C1=CC(=CC=C1)S(=O)(=O)N2CCOCC2)/C3=C(C=CC(=C3)Cl)O
Outline: as §1

[2] = compound: C1=CC(=CC=C1C2=NC3=C(N2)C=C(C=C3)C(=O)N)OC4=CC=C(C=C4)Cl
Outline: as §1

[3] = compound: C1=CC2=C(C=CC(=C2)/C=C\3/C(=O)NC(=NCC4=CC=CS4)S3)N=C1
Outline: as §1

[4] = compound: C1=CC2=NC=CN=C2C=C1/C=C/3\C(=O)NC(=O)S3
Outline: as §1

[5] = compound: C1=CC=C(C=C1)C2=NC(=C(N2)C3=CC=NC=C3)C4=CC(=C(C=C4)Cl)O
Outline: as §1

[6] = compound: C1=CC=C2C(=C1)C3=NNC4=CC=CC(=C43)C2=O
Outline: as §1

[7] = compound: C1CCN(C1)C(=O)NC2=CC=CC(=C2)NC3=NC=C(C(=N3)NCCC4=CN=CN4)Br
Outline: as §1

[8] = compound: C1CN(CCC1(CC2=CC=C(C=C2)Cl)N)C3=NC=NC4=C3C=CN4
Outline: as §1

IRAK-1-4 Inhibitor I = compound: C1COCCN1CCN2C3=CC=CC=C3N=C2NC(=O)C4=CC(=CC=C4)[N+](=O)[O-] [IRAK-1-4 Inhibitor I]
Outline: as §1

ibrutinib = compound: C=CC(=O)N1CCC[C@@H](n2nc(-c3ccc(Oc4ccccc4)cc3)c3c(N)ncnc32)C1 [ibrutinib]
Outline: as §1

[9] = compound: CC(=O)c1cnc2ccc(-c3cc(Cl)c(O)c(Cl)c3)nc2c1N[C@H]1CC[C@H](CN(C)C)CC1
Outline: as §1

ralimetinib = compound: CC(C)(C)Cn1c(N)nc2ccc(-c3[nH]c(C(C)(C)C)nc3-c3ccc(F)cc3)nc21 [ralimetinib]
Outline: as §1

[10] = compound: CC(C)(O)CC(=O)NCCn1ccc2ncnc(Nc3ccc(Oc4cccc(C(F)(F)F)c4)c(Cl)c3)c21
Outline: as §1

[11] = compound: CC(C)C1=C2N=C(C=C(N2N=C1)NCC3=CC=CC=C3)NCCCCCCN
Outline: as §1

[12] = compound: CC1=C(C(CC(=O)N1)C2=CC=C(C=C2)C(F)(F)F)C(=O)NC3=C(C=C4C(=C3)C=NN4)F
Outline: as §1

[13] = compound: CC1=C(C2=C(C=C1)C(=O)C3=CC=CC=C3N2CCCN)C
Outline: as §1

[14] = compound: CC1=C(C=C(C=C1)NC(=O)C2=CC(=CC=C2)C(C)(C)C#N)NC3=CC4=C(C=C3)N=CN(C4=O)C
Outline: as §1

[15] = compound: CC1=C(C=C(C=C1)NC(=O)C2=CC(=CC=C2)N(C)C)NC(=O)C3=CC=C(C=C3)O
Outline: as §1

[16] = compound: CC1=CC=C(C=C1)SC2=C3C=C(SC3=CN=C2)C(=O)N
Outline: as §1

UniProt P04049, sequence (P04049 whole entry, looked up): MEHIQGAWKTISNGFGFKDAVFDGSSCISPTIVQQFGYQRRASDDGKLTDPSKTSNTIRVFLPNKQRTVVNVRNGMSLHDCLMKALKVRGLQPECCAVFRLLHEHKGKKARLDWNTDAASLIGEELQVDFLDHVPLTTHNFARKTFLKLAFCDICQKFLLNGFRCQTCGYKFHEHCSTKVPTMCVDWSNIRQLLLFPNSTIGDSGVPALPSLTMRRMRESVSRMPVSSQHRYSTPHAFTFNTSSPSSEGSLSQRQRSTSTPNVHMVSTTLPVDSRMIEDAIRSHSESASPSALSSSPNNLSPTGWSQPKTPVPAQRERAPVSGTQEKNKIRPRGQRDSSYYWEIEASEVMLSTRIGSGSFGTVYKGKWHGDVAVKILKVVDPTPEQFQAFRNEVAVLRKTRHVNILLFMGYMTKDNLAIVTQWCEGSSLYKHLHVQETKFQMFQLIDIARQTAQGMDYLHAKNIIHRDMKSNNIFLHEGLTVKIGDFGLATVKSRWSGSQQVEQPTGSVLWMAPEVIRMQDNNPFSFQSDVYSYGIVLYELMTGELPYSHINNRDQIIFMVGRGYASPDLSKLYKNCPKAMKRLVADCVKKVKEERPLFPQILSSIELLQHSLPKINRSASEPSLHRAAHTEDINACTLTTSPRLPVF
UniProt Q9GZR2, sequence (Q9GZR2 whole entry, looked up): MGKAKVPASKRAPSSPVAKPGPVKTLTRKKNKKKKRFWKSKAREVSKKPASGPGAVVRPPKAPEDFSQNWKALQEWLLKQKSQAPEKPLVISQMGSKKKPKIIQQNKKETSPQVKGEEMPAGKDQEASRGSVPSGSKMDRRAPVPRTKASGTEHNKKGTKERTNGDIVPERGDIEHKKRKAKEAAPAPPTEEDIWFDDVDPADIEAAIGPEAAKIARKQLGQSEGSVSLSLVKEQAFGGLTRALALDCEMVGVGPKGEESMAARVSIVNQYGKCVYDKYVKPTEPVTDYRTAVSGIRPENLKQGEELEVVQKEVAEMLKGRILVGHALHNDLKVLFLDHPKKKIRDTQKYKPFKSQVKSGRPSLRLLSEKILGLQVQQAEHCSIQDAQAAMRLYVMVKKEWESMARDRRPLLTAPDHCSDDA
UniProt Q9BWH6, sequence (Q9BWH6 whole entry, looked up): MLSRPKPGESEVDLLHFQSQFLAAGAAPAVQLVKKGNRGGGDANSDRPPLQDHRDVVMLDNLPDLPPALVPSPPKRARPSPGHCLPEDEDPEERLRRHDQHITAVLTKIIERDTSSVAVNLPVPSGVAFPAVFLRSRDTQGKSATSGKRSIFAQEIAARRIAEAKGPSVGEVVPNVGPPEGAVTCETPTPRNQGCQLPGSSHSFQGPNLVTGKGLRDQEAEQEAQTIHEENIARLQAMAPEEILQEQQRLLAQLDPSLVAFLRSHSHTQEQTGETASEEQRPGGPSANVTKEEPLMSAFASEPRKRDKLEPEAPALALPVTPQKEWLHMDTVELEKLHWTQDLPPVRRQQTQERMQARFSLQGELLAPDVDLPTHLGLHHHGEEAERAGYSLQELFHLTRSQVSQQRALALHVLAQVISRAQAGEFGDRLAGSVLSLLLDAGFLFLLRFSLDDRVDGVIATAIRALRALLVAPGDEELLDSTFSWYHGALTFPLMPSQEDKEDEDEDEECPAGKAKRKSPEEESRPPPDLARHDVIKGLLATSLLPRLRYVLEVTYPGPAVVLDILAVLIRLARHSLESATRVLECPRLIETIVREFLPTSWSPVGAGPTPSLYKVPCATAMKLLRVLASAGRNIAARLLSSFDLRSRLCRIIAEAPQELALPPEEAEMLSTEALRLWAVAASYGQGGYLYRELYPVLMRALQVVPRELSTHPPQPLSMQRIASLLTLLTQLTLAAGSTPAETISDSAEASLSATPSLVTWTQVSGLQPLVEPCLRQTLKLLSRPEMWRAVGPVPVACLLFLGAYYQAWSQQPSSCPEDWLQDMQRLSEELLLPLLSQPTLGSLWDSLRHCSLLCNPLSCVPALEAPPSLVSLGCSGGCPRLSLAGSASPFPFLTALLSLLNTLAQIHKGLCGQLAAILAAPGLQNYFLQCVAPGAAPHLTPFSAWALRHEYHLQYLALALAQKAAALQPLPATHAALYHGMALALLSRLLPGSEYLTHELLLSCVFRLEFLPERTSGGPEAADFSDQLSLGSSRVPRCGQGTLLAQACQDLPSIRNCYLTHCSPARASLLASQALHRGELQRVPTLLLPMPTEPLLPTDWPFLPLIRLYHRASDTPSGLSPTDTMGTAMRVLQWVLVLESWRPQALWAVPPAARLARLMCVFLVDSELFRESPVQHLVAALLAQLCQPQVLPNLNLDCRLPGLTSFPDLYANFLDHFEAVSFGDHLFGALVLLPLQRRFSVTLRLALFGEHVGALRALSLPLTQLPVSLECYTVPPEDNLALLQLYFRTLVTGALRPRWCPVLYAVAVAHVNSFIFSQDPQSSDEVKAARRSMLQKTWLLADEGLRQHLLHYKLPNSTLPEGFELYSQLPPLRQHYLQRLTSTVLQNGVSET
UniProt Q9H7N4, sequence (Q9H7N4 whole entry, looked up): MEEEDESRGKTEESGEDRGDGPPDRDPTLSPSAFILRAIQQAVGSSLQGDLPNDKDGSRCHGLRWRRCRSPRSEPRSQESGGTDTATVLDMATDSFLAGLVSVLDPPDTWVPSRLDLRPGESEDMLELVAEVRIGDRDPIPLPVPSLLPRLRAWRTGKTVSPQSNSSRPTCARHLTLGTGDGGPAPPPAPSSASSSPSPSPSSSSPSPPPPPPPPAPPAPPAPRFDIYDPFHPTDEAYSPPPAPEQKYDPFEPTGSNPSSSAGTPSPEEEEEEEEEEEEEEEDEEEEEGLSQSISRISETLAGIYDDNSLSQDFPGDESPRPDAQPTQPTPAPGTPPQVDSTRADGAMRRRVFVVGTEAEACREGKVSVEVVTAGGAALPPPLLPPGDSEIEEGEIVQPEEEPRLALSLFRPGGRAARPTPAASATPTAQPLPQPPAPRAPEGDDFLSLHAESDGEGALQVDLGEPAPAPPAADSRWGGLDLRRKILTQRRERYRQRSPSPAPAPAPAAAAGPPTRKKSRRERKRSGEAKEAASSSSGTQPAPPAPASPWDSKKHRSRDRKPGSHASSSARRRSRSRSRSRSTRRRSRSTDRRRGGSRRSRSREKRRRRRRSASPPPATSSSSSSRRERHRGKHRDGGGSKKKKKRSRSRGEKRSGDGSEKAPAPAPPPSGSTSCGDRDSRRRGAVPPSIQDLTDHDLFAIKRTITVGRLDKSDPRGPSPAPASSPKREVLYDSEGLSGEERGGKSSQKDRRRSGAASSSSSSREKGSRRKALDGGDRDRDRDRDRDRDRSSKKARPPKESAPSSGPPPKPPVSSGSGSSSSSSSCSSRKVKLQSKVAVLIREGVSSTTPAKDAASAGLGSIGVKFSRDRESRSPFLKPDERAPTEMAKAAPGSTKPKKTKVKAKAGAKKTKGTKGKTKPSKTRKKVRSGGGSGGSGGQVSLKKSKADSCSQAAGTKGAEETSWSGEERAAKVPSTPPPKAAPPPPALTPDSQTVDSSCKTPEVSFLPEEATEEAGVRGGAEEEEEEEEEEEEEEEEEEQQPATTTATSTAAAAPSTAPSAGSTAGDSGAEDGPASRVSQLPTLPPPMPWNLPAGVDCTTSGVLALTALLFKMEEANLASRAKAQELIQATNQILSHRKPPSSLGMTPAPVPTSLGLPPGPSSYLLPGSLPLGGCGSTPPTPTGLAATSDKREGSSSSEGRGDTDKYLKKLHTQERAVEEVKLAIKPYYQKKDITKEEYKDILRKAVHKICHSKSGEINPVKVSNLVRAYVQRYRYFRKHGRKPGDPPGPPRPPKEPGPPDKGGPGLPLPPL
UniProt O60518, sequence (O60518 whole entry, looked up): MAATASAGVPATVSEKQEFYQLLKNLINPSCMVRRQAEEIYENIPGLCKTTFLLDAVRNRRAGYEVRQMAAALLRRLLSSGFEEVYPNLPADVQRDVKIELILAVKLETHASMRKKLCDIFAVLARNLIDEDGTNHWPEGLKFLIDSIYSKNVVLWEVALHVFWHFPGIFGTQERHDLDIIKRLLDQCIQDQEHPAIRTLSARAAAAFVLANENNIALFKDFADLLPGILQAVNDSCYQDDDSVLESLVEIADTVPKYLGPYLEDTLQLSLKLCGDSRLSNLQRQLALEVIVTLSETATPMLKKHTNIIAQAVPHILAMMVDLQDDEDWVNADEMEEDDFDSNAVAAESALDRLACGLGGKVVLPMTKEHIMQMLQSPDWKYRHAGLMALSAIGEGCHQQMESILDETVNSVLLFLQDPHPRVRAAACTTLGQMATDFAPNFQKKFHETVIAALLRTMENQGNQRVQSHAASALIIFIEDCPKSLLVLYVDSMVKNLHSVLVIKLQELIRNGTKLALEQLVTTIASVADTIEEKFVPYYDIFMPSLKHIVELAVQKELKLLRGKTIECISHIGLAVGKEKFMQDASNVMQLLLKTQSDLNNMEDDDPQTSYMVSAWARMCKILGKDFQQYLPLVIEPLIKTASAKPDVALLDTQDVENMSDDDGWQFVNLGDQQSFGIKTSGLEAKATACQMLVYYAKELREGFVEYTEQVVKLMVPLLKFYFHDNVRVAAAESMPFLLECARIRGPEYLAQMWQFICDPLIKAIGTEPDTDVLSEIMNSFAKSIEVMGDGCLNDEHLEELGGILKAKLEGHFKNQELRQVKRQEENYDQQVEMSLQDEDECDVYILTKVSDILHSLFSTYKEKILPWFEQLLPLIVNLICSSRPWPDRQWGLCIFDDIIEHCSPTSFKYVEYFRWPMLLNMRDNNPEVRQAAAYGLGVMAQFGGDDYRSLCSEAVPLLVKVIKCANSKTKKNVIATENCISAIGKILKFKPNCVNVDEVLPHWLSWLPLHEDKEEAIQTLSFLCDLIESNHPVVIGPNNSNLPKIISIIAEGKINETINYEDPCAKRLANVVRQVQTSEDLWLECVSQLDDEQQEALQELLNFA
UniProt P61586, sequence (P61586 whole entry, looked up): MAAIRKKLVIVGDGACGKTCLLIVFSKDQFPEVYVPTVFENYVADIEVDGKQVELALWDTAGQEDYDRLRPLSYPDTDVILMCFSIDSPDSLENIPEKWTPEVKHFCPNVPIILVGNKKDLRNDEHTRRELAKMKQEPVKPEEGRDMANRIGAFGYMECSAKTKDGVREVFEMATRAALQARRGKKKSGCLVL

| Target | log2 fold change (erlotinib) | log2 fold change [1] | log2 fold change [2] | log2 fold change [3] | log2 fold change [4] | log2 fold change [5] | log2 fold change [6] | log2 fold change [7] | log2 fold change [8] | log2 fold change (IRAK-1-4 Inhibitor I) | log2 fold change (ibrutinib) | log2 fold change [9] | log2 fold change (ralimetinib) | log2 fold change [10] | log2 fold change [11] | log2 fold change [12] | log2 fold change [13] | log2 fold change [14] | log2 fold change [15] | log2 fold change [16] |
| --- | --- | --- | --- | --- | --- | --- | --- | --- | --- | --- | --- | --- | --- | --- | --- | --- | --- | --- | --- | --- |
| RHAG (UniProt Q02094) | 0.017 | -0.123 | -0.087 | 0.086 | -0.007 | -0.012 | -0.145 | -0.126 | -0.014 | 0.081 | 0.004 | -0.035 | -0.001 | -0.068 | 0.042 | 0.09 | -0.056 | 0.08 | 0.008 | -0.003 |
| RNF168 (UniProt Q8IYW5) | -0.018 | -0.023 | 0.001 | -0.081 | 0.037 | -0.007 | -0.114 | -0.311 (active) | 0.053 | 0.008 | 0.155 | 0.144 | 0.004 | -0.041 | -0.034 | -0.071 | 0.031 | 0.026 | -0.04 | 0.011 |
| RANBP6 (UniProt O60518) | 0.045 | -0.043 | -0.003 | -0.034 | 0.061 | 0.027 | 0.021 | 0.044 | -0.019 | 0.04 | -0.034 | -0.05 | 0.025 | -0.066 | -0.034 | -0.005 | -0.017 | -0.009 | 0.026 | 0.009 |
| RDX (UniProt P35241) | -0.013 | 0.017 | 0.014 | -0.023 | -0.032 | 0.018 | -0.009 | 0.012 | -0.025 | 0.006 | -0.051 | 0 | -0.003 | 0.002 | 0.012 | -0.016 | -0.011 | -0.021 | -0.002 | -0.004 |
| REEP5 (UniProt Q00765) | 0.017 | -0.041 | 0.022 | 0.036 | 0.001 | -0.008 | -0.077 | -0.008 | 0.015 | 0.025 | 0.043 | 0.004 | -0.014 | -0.01 | -0.037 | 0.017 | -0.039 | 0.004 | -0.016 | -0.042 |
| RELN (UniProt P78509) | 0.012 | 0.004 | 0.014 | 0.025 | 0.001 | 0.033 | -0.015 | 0.042 | 0.058 | 0.002 | 0.011 | -0.237 (active) | 0.011 | -0.038 | -0.039 | -0.01 | 0 | -0.002 | 0.041 | 0.09 |
| RPL31 (UniProt P62899) | -0.018 | -0.097 | -0.03 | -0.01 | 0.001 | 0 | 0.038 | 0.043 | -0.039 | 0.026 | -0.031 | -0.011 | 0.009 | -0.022 | 0.003 | -0.06 | -0.043 | -0.013 | -0.021 | 0.016 |
| RHOA (UniProt P61586) | 0.001 | -0.093 | 0.049 | -0.093 | -0.09 | 0.064 | 0.038 | -0.022 | 0.039 | -0.022 | 0.36 | -0.041 | 0.014 | 0.094 | 0.031 | 0.003 | 0.093 | -0.02 | -0.022 | -0.006 |
| REXO4 (UniProt Q9GZR2) | -0.041 | -0.195 | -0.041 | -0.084 | -0.052 | 0.027 | -0.033 | -0.022 | 0.003 | -0.027 | 0.014 | 0.027 | 0.021 | 0.074 | -0.024 | 0.023 | -0.053 | -0.043 | 0.056 | 0.008 |
| RPAP1 (UniProt Q9BWH6) | 0.05 | -0.078 | 0.019 | 0.016 | 0.007 | -0.028 | 0.001 | -0.001 | 0.02 | 0.005 | -0.016 | 0.049 | 0.02 | -0.015 | -0.037 | 0.011 | -0.002 | -0.013 | 0.007 | -0.033 |
| SEC13 isoform 3 (UniProt P55735) | 0.032 | 0.02 | 0.009 | -0.019 | 0 | -0.001 | -0.033 | -0.019 | 0.006 | -0.028 | -0.084 | -0.025 | 0.024 | -0.01 | -0.015 | -0.005 | 0.034 | -0.032 | 0.031 | -0.014 |
| RAF1 isoform 2 (UniProt P04049) | -0.011 | -0.033 | -0.016 | -0.072 | -0.113 | -0.009 | 0.007 | 0.036 | -0.044 | -0.058 | -0.046 | 0.047 | 0.054 | 0.004 | 0.065 | 0.092 | -0.055 | 0.359 (active) | 0 | 0.027 |
| SCAF1 (UniProt Q9H7N4) | 0.016 | 0.113 | 0.066 | 0.218 | 0.025 | -0.022 | 0.033 | 0.047 | 0.041 | 0.081 | 0.219 | -0.054 | -0.025 | 0.171 | 0.042 | 0.065 | -0.06 | 0.056 | 0.056 | 0.002 |
| RAE1 (UniProt P78406) | 0.045 | -0.036 | 0.014 | 0.046 | 0.012 | -0.021 | -0.007 | -0.019 | 0.033 | -0.024 | -0.033 | -0.01 | 0.007 | 0.185 | -0.007 | -0.022 | 0.012 | -0.064 | 0.011 | 0.023 |
| SAMHD1 (UniProt Q9Y3Z3) | 0.035 | 0.036 | 0.004 | 0.015 | 0.005 | -0.021 | -0.057 | -0.065 | 0.035 | 0.013 | -0.009 | -0.022 | 0.056 | -0.004 | -0.002 | 0.003 | -0.017 | 0.006 | 0.067 | -0.003 |
| R3HCC1 (UniProt Q9Y3T6) | -0.015 | -0.118 | 0.055 | 0.074 | -0.086 | 0.071 | -0.008 | 0.006 | -0.016 | -0.044 | 0.02 | 0.058 | 0.016 | -0.028 | -0.045 | 0.022 | -0.061 | 0.017 | -0.001 | 0.025 |
